Measurements from PubChem BioAssay AID1210 (NMMLSC, 2008).
Calls of active or inactive are those of the source.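 The calls were made as follows: active = blocks over 70% of labeled estradiol binding at 10 µM, or over a set limit at 100 nM; inactive = the rest.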

Target: Estrogen receptor beta (Homo sapiens) (UniProt Q92731)
Assay: ERbeta ligand binders by competition, primary screen, cell-based, Cos7 ERbeta-GFP, flow cytometry (AID 1210);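 also: 0% = DMSO vehicle wells and 100% = complete loss of labeled estradiol signal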
Settings: fluorescent estrogen binding, at 10 µM, hits give high values

Estrogen receptor beta (Homo sapiens), sequence (Q92731 whole entry, looked up): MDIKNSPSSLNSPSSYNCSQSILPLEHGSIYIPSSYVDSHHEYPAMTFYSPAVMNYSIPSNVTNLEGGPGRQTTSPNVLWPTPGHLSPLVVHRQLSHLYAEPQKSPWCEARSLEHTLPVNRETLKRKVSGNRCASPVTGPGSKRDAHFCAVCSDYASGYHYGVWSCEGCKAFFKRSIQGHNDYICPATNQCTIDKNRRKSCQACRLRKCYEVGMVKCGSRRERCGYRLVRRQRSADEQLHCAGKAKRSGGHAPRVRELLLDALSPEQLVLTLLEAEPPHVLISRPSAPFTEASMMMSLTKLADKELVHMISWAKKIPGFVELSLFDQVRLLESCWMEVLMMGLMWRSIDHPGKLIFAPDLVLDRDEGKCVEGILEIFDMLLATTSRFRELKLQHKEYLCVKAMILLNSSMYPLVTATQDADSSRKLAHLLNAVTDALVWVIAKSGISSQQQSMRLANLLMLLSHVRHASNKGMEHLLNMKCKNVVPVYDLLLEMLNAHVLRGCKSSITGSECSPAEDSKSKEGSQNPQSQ

Compound	inhibition
CN1C(=O)CC(C(=O)O)SC1=Nc1cc(Cl)c(O)c(Cl)c1 (configuration not stated)	48% (inactive)
CCOC(=O)COc1cc2oc(=O)c3c(c2cc1CC)CCCC3	23% (inactive)
O=c1oc2ccccc2cc1-c1ccc(O)cc1	58% (inactive)
Cc1ccc(NC(=O)CSc2nnnn2-c2ccc3c(c2)OCO3)cc1C	32% (inactive)
CC1(C)CC(=O)C=C(NC2CC(C)(C)NC(C)(C)C2)C1	2% (inactive)
Cc1ccc(N=Cc2c(O)n(-c3ccc4c(c3)OCO4)c(=O)c3ccccc23)cc1	15% (inactive)
COc1cccc(C2NCCc3cc(OC)c(OC)cc32)c1 (configuration not stated)	15% (inactive)
CCOc1cc2c(c([N+](=O)[O-])c1)NC(c1ccccc1)C1CC=CC21 (configuration not stated)	17% (inactive)
CC(=O)OC1CC2(C)C(=O)CCC2C2CCc3cc(O)ccc3C12 (configuration not stated)	95% (active)
O=c1cc(O)c2sc(Nc3ccc(F)cc3)nc2[nH]1	8% (inactive)
O=C(COC(=O)CN1C(=O)c2ccccc2C1=O)Nc1ncc(Cl)cc1Cl	33% (inactive)
CN(C)NC(=S)Nc1ccc2nc(-c3ccccn3)c(-c3ccccn3)nc2c1	25% (inactive)
O=C1CC(c2ccncc2)c2cc3c(cc2N1)OCCO3 (configuration not stated)	14% (inactive)
COc1ccc(OC)c(NC(=O)c2cc(-c3ccc(C)cc3O)n[nH]2)c1	19% (inactive)
C=C1c2ccc(OC)cc2NC(=O)N1c1ccccc1	15% (inactive)
COc1cc([N+](=O)[O-])cc2c1NC(c1ccccc1)C1CC=CC21 (configuration not stated)	10% (inactive)
COc1ccc(C2Nc3ccccc3C(=O)N2c2ccc(Cl)cc2)cc1Cn1cc([N+](=O)[O-])cn1 (configuration not stated)	63% (inactive)
